Assay results from PubChem BioAssay (NCI).
This is part of a sample that, as a whole, favours compounds with a hit. Of some 79,000 tested, about 15% had one in any assay. A number with no mark means an inactive call. Activity calls are given as the source filed them. Rule as the data show it: active = growth inhibition above about 70%; inactive = the rest.

Tests used:
[1] = NCI Yeast Anticancer Drug Screen. Data for the rad50 strain (AID 155);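 also: 0% = growth of vehicle-only cultures of the same strain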; details: S. cerevisiae rad50 strain growth inhibition, stronger effect = higher value
Method in brief: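 DNA repair mutant yeast, compound exposure, growth read-out; inhibition is taken relative to vehicle.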

[2] = NCI Yeast Anticancer Drug Screen. Data for the mec2-1 strain (AID 157); details: S. cerevisiae mec2-1 strain, stronger effect = higher value
Method in brief: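 Test agents were screened against the mec2-1 yeast strain, with defined DNA repair or cell cycle alteration. Growth was scored as inhibition against vehicle-only controls.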

[3] = NCI Yeast Anticancer Drug Screen. Data for the sgs1 mgt1 strain (AID 161);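 also: 0% = growth of cultures given vehicle only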; details: S. cerevisiae sgs1 mgt1 strain, stronger effect = higher value
Method in brief: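 Test agents were incubated with a DNA-repair-mutant yeast strain. Growth was then read and compared against vehicle-treated controls.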

[4] = NCI Yeast Anticancer Drug Screen. Data for the cln2 rad14 strain (AID 165);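 also: 0% = growth equal to vehicle treated cultures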; details: S. cerevisiae cln2 rad14 strain, stronger effect = higher value
Method in brief: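 Growth of compound-exposed yeast (cln2 rad14 genotype) measured and expressed as inhibition relative to vehicle.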

[5] = NCI Yeast Anticancer Drug Screen. Data for the bub3 strain (AID 167); details: S. cerevisiae bub3 mutant strain, stronger effect = higher value
Method in brief: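 In this screen, a yeast mutant lacking normal mitotic checkpoint function is challenged with compound. Relative growth versus vehicle gives the inhibition value.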

[6] = NCI Yeast Anticancer Drug Screen. Data for the mlh1 rad18 strain (AID 175); details: S. cerevisiae mlh1 rad18 strain growth inhibition, stronger effect = higher value
Method in brief: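 In this whole-cell yeast screen, a strain with altered DNA damage repair is challenged with compound, and its growth is measured against matched vehicle-treated controls.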

[7] = at 5.0 µM (retest, dose inferred, filed as 0.5)
[8] = at 50.0 µM (retest, dose inferred, filed as 5.0)

Row | Compound | growth inhibition [1, 7] [%] | growth inhibition [1, 8] | growth inhibition ([1]; at 50.0 µM) | growth inhibition [2, 7] | growth inhibition [2, 8] | growth inhibition ([2]; at 50.0 µM) | growth inhibition [3, 7] | growth inhibition [3, 8] | growth inhibition ([3]; at 50.0 µM) | growth inhibition [4, 7] [%] | growth inhibition [4, 8] | growth inhibition ([4]; at 50.0 µM) | growth inhibition [5, 7] [%] | growth inhibition [5, 8] | growth inhibition ([5]; at 50.0 µM) | growth inhibition [6, 7] | growth inhibition [6, 8] | growth inhibition ([6]; at 50.0 µM)
1 | CC(CO)(CO)Cc1ccccc1 | 1 | -6% | 96.5% (active) | -2% | 6% | 97.9% (active) | 0% | -5% | 80.5% (active) | -3 | -4% | 92.3% (active) | -1 | 1% | 94% (active) | 2% | -3% | 93.2% (active)
2 | CCCCCCCCCC(=O)CC(=O)c1c(O)cccc1O | 33 | 83% (active) | 86% (active) | 20% | 92% (active) | 90.3% (active) | 52% | 96% (active) | 90.5% (active) | 22 | 83% (active) | 88.9% (active) | 42 | 94% (active) | 87.3% (active) | 40% | 95% (active) | 86.2% (active)
3 | Cc1c(Cl)ccc2c1NC(=O)C2(O)CC(=O)c1ccc(Cl)cc1 (stereo not given) | 13 | 98% (active) | 99.2% (active) | 14% | 99% (active) | 99% (active) | 31% | 100% (active) | 99.2% (active) | 31 | 98% (active) | 99.3% (active) | 14 | 99% (active) | 99.3% (active) | 13% | 99% (active) | 99.2% (active)
4 | CC(C)=CN(C)C (tested in a mixture with another compound) | -120 | 87% (active) | 93.5% (active) | -36% | 91% (active) | 96.7% (active) | -42% | 89% (active) | 91.7% (active) | -55 | 97% (active) | 98.4% (active) | -68 | 83% (active) | 91.2% (active) | -113% | 95% (active) | 95.8% (active)
5 | O=C1CCCCC1=C(I)I | 18 | 18% | 56.2% | 18% | 18% | 66.5% | 13% | 13% | 68.8% | -4 | -4% | 39.8% | 2 | 2% | 74.4% (active) | 12% | 12% | 72.2% (active)
6 | COc1cc2c(c(-c3cn(C)c4ccccc34)c1OC)OCO2 | 4 | 24% | 36.2% | 0% | 54% | 15.3% | 4% | 59% | 86% (active) | -1 | 1% | -30.6% | 2 | 78% (active) | 84.5% (active) | 0% | 35% | 41.9%
7 | CCCCC(CSC#N)SC#N (stereo not given) | 14 | 98% (active) | 99% (active) | 14% | 98% (active) | 98.3% (active) | 12% | 97% (active) | 97.2% (active) | 3 | 95% (active) | 97.2% (active) | 16 | 97% (active) | 98% (active) | 24% | 98% (active) | 98.3% (active)
8 | Oc1[nH]c2ccccc2c1N=NC(=S)NCc1ccccn1 | 9 | 99% (active) | 77.4% (active) | 2% | 99% (active) | 86.3% (active) | 22% | 98% (active) | 90.9% (active) | 31 | 99% (active) | 90.5% (active) | 3 | 99% (active) | 90.8% (active) | 26% | 99% (active) | 91.8% (active)
9 | O=C1CN(CCN2CCOCC2)CC(=O)N2CCCCN12 | 1 | -1% | 3.3% | -2% | -1% | 2.55% | 3% | 7% | 32.6% | -8 | 2% | 11.6% | -6 | -3% | 5.7% | -1% | -2% | 1.45%
10 | CCCCCCCCCCCCCCCCOCC(Cl)COP(=O)(O)OP(=O)(O)OCC1OC(n2cc(C)c(=O)[nH]c2=O)CC1O (stereo not given) | 27 | 99% (active) | 86% (active) | 30% | 94% (active) | 59.6% | 90% (active) | 99% (active) | 93% (active) | 22 | 85% (active) | 63.1% | 50 | 97% (active) | 79.5% (active) | 67% | 97% (active) | 84.7% (active)
11 | CC1=CC(=O)C=C(Br)C1=O | 18 | 99% (active) | 98.8% (active) | 12% | 99% (active) | 99.5% (active) | 6% | 95% (active) | 99.3% (active) | 2 | 41% | 87.7% (active) | 11 | 99% (active) | 99.2% (active) | 13% | 99% (active) | 99.2% (active)
12 | Cc1c2c(c(C)c3c1sc1ccccc13)CCN=C2 | 9 | 98% (active) | 55.5% | -14% | 98% (active) | 49.9% | -1% | 98% (active) | 57.6% | -21 | 98% (active) | 94.9% (active) | -5 | 98% (active) | 92.8% (active) | -8% | 99% (active) | 57.2%
13 | CC(C)(C)c1ccc(Br)c(CCC(=O)NO)c1 | -2 | 94% (active) | 97% (active) | -1% | 98% (active) | 98.6% (active) | -15% | 96% (active) | 97% (active) | -3 | 91% (active) | 98.7% (active) | -1 | 96% (active) | 97.7% (active) | 9% | 98% (active) | 97.8% (active)
14 | CCNC1(C2c3ccccc3-c3ccccc32)c2ccccc2-c2ccccc21 | 13 | 84% (active) | 20% | -17% | 25% | 11.8% | 4% | 84% (active) | 44.1% | -12 | 36% | 18.5% | -4 | 71% (active) | 58.4% | 30% | 74% (active) | 37%
15 | CC12CCCCC1CCC(Br)C2=O (stereo not given) | -115 | -2% | 59% | -40% | -18% | 41.5% | -51% | 22% | 70.2% (active) | -50 | -35% | -17.7% | -57 | -34% | 13.1% | -128% | -55% | 61.6%
16 | OCC(O)C(O)C(O)/C=N\Nc1ccccc1 (stereo not given) | 9 | 19% | 49.6% | -3% | -6% | 44.4% | -5% | 15% | 39.5% | -3 | -7% | 43% | 1 | 31% | 51.5% | 16% | 42% | 18.1%
17 | CCCCCCCCCCCC(=O)C(=O)c1ccc(O)cc1O | 52 | 88% (active) | 93.8% (active) | 87% (active) | 93% (active) | 97.3% (active) | 91% (active) | 92% (active) | 96.4% (active) | 25 | 84% (active) | 95.5% (active) | 45 | 90% (active) | 95.8% (active) | 87% (active) | 92% (active) | 96.7% (active)
18 | Cn1cnc([N+](=O)[O-])c1Sc1ccc(Cl)cc1 | 16 | 93% (active) | 93.8% (active) | 8% | 92% (active) | 76.9% (active) | 11% | 98% (active) | 90.9% (active) | 2 | 61% | 42.2% | 0 | 92% (active) | 83.2% (active) | 5% | 97% (active) | 90.3% (active)
19 | CCC(c1ccc(OC)cc1)C(O)(CC)c1ccc(OC)cc1 (stereo not given) | -4 | 98% (active) | 99% (active) | -7% | 99% (active) | 98.8% (active) | -11% | 98% (active) | 98.4% (active) | -10 | 99% (active) | 98% (active) | 11 | 99% (active) | 98.9% (active) | -3% | 98% (active) | 98.6% (active)
20 | CSc1c(C)n([O-])c2cc(Cl)c(Cl)cc2[n+]1=O | 20 | 94% (active) | 79.8% (active) | 14% | 93% (active) | 86% (active) | 24% | 99% (active) | 85.4% (active) | 17 | 87% (active) | 64.4% | 24 | 96% (active) | 79.2% (active) | 23% | 97% (active) | 92.3% (active)
